Pf Dd2 inh – inhibitors of Plasmodium falciparum Dd2 growth; P. falciparum Dd2 growth, SYBR Green, 72 h; stronger effect = lower value; activity change, % at 10 µM; 2.3% of 94,000 active; AID 1159554; in the data active means activity change below about -80%
C diff HTS – C. difficile growth inhibition; growth activity, negative = inhibition, % at 16 µg/mL (by protocol); Clostridium difficile clinical isolate growth, OD600, 24 h; stronger effect = lower value; 0.25% of 86,000 active;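 active means mean growth activity at or below -80% and every replicate also at or below -80%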
Hits are given with their value; . = inactive; / = no result shown. Hits are enriched below; roughly 2.3% of the tested compounds scored in any of these assays.

SMILES | Pf Dd2 inh | C diff HTS
N#C[C@H]1[C@H](c2ccc(C3=CCCC3)cc2)[C@H](CO)N1C(=O)C1CC1 | . | .
CCC(=O)N1CCC2(CC1)CN(Cc1ccccc1Cl)[C@H](CO)c1c2c2ccc(OC)cc2n1C | . | .
Cc1ccc(S(=O)(=O)Nc2ccc3c(c2)C(=O)N([C@H](C)CO)C[C@H](C)[C@H](CN(C)C(=O)Nc2cccc4ccccc24)OCCCC[C@@H](C)O3)cc1 | . | .
CCCNC(=O)N1CC2(CCN(S(=O)(=O)c3ccccc3)CC2)c2c(n(C)c3cc(OC)ccc23)[C@H]1CO | . | .
C[C@H]1CN([C@@H](C)CO)C(=O)c2cccc(NC(=O)c3cnccn3)c2O[C@@H]1CN(C)Cc1ccc(-c2ccccc2)cc1 | . | .
CO[C@H]1CN(C)C(=O)c2ccc(NC(=O)c3ccc4c(c3)OCO4)cc2OC[C@@H](C)N(CC2CC2)C[C@H]1C | . | /
Cc1ccc(S(=O)(=O)N(C)C[C@H]2OCCCC[C@H](C)Oc3ccc(NS(=O)(=O)c4ccc(Cl)cc4)cc3C(=O)N([C@H](C)CO)C[C@H]2C)cc1 | . | .
C[C@@H]1CN([C@H](C)CO)C(=O)c2cc(NC(=O)Cc3ccccc3)ccc2O[C@@H](C)CCCCO[C@@H]1CN(C)S(=O)(=O)c1cccs1 | -81 | .
COc1ccc2c3c(n(C)c2c1)[C@H](CO)NCC31CCN(S(=O)(=O)c2cccc(F)c2)CC1 | -86.1 | .
COc1ccc(NC(=O)N(C)C[C@H]2OCc3ccccc3-c3c(n(C)c4ccccc34)C(=O)N([C@@H](C)CO)C[C@H]2C)c(OC)c1 | -88.9 | .
COc1ccc2c3c([nH]c2c1)[C@H](CO)N(Cc1ccncc1)CC31CCN(C(=O)c2cccnc2)CC1 | . | .
C[C@H](CO)N1C[C@H](C)[C@@H](CN(C)C(=O)Nc2cccc3ccccc23)Oc2ccc(NC(=O)Nc3ccc(C(F)(F)F)cc3)cc2C1=O | -96 | .
C[C@H](CO)N1C[C@H](C)[C@@H](CN(C)C(=O)Nc2ccc3c(c2)OCO3)Oc2c(NC(=O)c3nc4ccccc4s3)cccc2C1=O | . | /
C[C@@H]1CCCCO[C@H](CN(C)C(=O)Nc2ccc(F)cc2)[C@H](C)CN([C@H](C)CO)C(=O)c2cc(NS(=O)(=O)c3ccc(F)cc3)ccc2O1 | -87 | .
COc1ccc(CN(C)C[C@@H]2Oc3ccc(NC(=O)Cc4cn(C)c5ccccc45)cc3C(=O)N([C@@H](C)CO)C[C@H]2C)cc1 | . | .
C[C@H]1CN([C@@H](C)CO)C(=O)Cc2cc(NC(=O)Nc3cccc4ccccc34)ccc2O[C@@H]1CN(C)CC1CCCCC1 | . | .
CCCN(C)C[C@H]1OCCCC[C@@H](C)Oc2ccc(NS(=O)(=O)c3ccc(F)cc3)cc2C(=O)N([C@H](C)CO)C[C@@H]1C | . | .
CNC[C@@H]1OCCCC[C@@H](C)Oc2ccc(NS(=O)(=O)c3ccccc3)cc2C(=O)N([C@@H](C)CO)C[C@@H]1C | . | .
CCCNC(=O)C[C@@H]1C[C@@H]2c3cc(NC(=O)C4CCOCC4)ccc3O[C@@H]2[C@H](CO)O1 | . | .
C[C@H](CO)N1C[C@H](C)[C@@H](CN(C)C(=O)N[C@H](C)c2ccccc2)OCc2ccccc2-c2c(n(C)c3ccccc23)C1=O | -82 | .
C[C@H]1CN([C@@H](C)CO)C(=O)Cc2cc(NC(=O)Nc3ccc(F)cc3)ccc2O[C@@H]1CN(C)Cc1ccc(C(=O)Nc2ccccc2N)cc1 | -86 | .
C[C@H](CO)N1C[C@H](C)[C@@H](CN(C)Cc2ccc(C(=O)Nc3ccccc3N)cc2)Oc2ccc(NC(=O)Cc3ccccc3)cc2CC1=O | -83 | .
C[C@@H]1CN([C@@H](C)CO)C(=O)c2cccc(NC(=O)c3nc4ccccc4s3)c2O[C@H]1CN(C)C(=O)Nc1ccc2c(c1)OCO2 | -90 | /
COc1ccc(S(=O)(=O)Nc2ccc3c(c2)C(=O)N([C@H](C)CO)C[C@@H](C)[C@@H](CN(C)C(=O)NC2CCCCC2)OCCCC[C@@H](C)O3)cc1 | -86.4 | .
C[C@@H]1CN([C@H](C)CO)C(=O)c2cc(NC(=O)Nc3ccc4c(c3)OCO4)ccc2O[C@@H](C)CCCCO[C@@H]1CN(C)S(=O)(=O)c1cccs1 | -92 | .
SMILES | Pf Dd2 inh | C diff HTS
CN(C)c1ccc2c(c1)[C@H]1C[C@H](CC(=O)NCc3ccncc3)O[C@H](CO)[C@H]1O2 | . | /
O=C(Nc1ccc(F)cc1)N1CCCCN2[C@H](C1)[C@H](c1ccc(C#Cc3ccccc3)cc1)[C@@H]2CO | -89 | .
COc1ccc(S(=O)(=O)N(C)C[C@H]2OCCCC[C@@H](C)Oc3ccc(NC(=O)Nc4ccc5c(c4)OCO5)cc3C(=O)N([C@@H](C)CO)C[C@H]2C)cc1 | -85 | .
O=C(NCCN1CCCC1)[C@@H]1[C@@H](CO)[C@@H]2Cn3c(cccc3=O)[C@H]1N2C(=O)NC1CCCC1 | . | .
Cc1ccccc1-c1cnc2c(c1)C(=O)N([C@@H](C)CO)C[C@@H](C)[C@H](CN(C)C(=O)c1ccc(F)cc1)O2 | . | .
C[C@@H]1CN([C@H](C)CO)C(=O)c2cccc(NC(=O)Nc3cccc4ccccc34)c2O[C@H]1CN(C)C(=O)Nc1ccc(C(F)(F)F)cc1 | . | .
C[C@H](CO)N1C[C@H](C)[C@H](CN(C)S(=O)(=O)c2ccc(Oc3ccccc3)nc2)OCc2cn(nn2)CCCC1=O | . | .
CO[C@H]1CN(C)C(=O)c2cc(NC(=O)C3CCOCC3)ccc2OC[C@@H](C)N(Cc2cccnc2)C[C@H]1C | . | /
C[C@@H]1CN([C@@H](C)CO)C(=O)c2cc(C#CC3CC3)cnc2O[C@H]1CN(C)C(=O)Nc1ccccc1 | . | /
O=C(Nc1ccc(F)cc1)N1CCCCN2[C@@H](CO)[C@@H](c3ccc(-c4cccc(F)c4)cc3)[C@@H]2C1 | . | -99
C[C@@H]1CCCCO[C@H](CN(C)C(=O)Nc2ccc(F)cc2)[C@H](C)CN([C@H](C)CO)C(=O)c2cc(NC(=O)Cc3ccccc3)ccc2O1 | -85.4 | .
O=C(NC1CCCCC1)N1CC(=O)N2[C@H](CO)[C@H](c3ccc(/C=C/c4ccccc4)cc3)[C@@H]2C1 | . | .
C[C@@H]1CN([C@@H](C)CO)C(=O)c2cccc(NC(=O)CCCCCC(=O)Nc3ccccc3N)c2O[C@H]1CN(C)S(=O)(=O)c1ccc(F)cc1 | . | .
C[C@@H]1CN([C@H](C)CO)C(=O)c2c(c3ccccc3n2C)-c2ccccc2CO[C@H]1CN(C)Cc1cccc(C(F)(F)F)c1 | -84 | .
COc1ccc(S(=O)(=O)N(C)C[C@H]2Oc3c(NC(=O)c4cc(C)nn4C)cccc3C(=O)N([C@H](C)CO)C[C@@H]2C)cc1 | . | .
CCC(=O)N(C)C[C@H]1Oc2ncc(-c3ccc(C#N)cc3)cc2C(=O)N([C@@H](C)CO)C[C@@H]1C | . | .
COc1ccc(S(=O)(=O)Nc2ccc3c(c2)C(=O)N([C@@H](C)CO)C[C@H](C)[C@@H](CN(C)C(=O)Nc2ccc(C(F)(F)F)cc2)OCCCC[C@H](C)O3)cc1 | . | .

Screening data as filed in PubChem.
